Results: PubChem BioAssay AID504847 (National Center for Advancing Translational Sciences (NCATS), 2011)
Values joined by “and” are separate entries in the source; they are usually repeats but may differ in a detail not shown here. Equal entries are not always repeated. Among all 400,000 compounds or so, about 3,700 (0.93%) were called active. Not shown: some 3% with an inconclusive outcome. For the sample, actives were picked, then their nearest neighbours and some compounds at random. Unmarked numbers belong to inactive results. Calls come from the whole dose curve; as a rule, active = well fitted inhibition curve with a large enough effect; inconclusive = small, poorly fitted or top-dose-only effect, or another doubt; inactive = no such curve, though single readings can be large or run the other way.

molecular target: Vitamin D3 receptor (Homo sapiens) (UniProt P11473); experiment: Inhibitors of the vitamin D receptor (VDR): qHTS; settings: VDR-SRC2-3 peptide fluorescence polarization, 2 h; max response, negative = inhibition: hits give low values
Summary of the method: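 Fluorescence polarization assay measuring small-molecule disruption of VDR binding to the coregulator peptide SRC2-3. Compounds were pin-transferred (23 nl) into the reagent mix and incubated 2 h at room temperature before reading.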
% is set by controls: 0 for no effect and ±100 for the full control effect; potency is the fitted concentration of half-maximal effect.

Vitamin D3 receptor (Homo sapiens), sequence (P11473 whole entry, looked up): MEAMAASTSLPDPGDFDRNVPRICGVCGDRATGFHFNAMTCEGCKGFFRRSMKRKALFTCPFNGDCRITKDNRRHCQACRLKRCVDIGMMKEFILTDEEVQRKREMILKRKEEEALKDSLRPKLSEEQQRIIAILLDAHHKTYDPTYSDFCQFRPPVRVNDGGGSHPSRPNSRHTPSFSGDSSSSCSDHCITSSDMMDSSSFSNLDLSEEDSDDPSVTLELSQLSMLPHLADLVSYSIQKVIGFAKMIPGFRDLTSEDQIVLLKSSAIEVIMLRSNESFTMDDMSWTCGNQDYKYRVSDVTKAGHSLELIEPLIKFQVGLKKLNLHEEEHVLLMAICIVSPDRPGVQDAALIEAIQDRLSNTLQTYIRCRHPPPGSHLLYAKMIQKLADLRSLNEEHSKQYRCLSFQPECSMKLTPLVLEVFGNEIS

**Q.** How did the max response, negative = inhibition turn out when `NC(=O)CSc1oc(-c2cccs2)nc1S(=O)(=O)c1ccccc1` was run?
**A.** 2.03%

**Q.** `Cc1cccc(N2CCN(C(=O)c3oc(=O)c4ccccc4c3-c3ccccc3)CC2)c1C` was tested. Which max response, negative = inhibition did it give?
**A.** -3.42%

**Q.** For `Cc1ccc(C(=O)COC(=O)C(Cc2c[nH]c3ccccc23)NC(=O)c2ccc(Br)cc2)cc1` (configuration not stated), which max response, negative = inhibition is on record?
**A.** 6.05%

**Q.** For `COc1ccc(CCNC(=O)c2ccc3c(c2)nc(C)n3-c2ccc(Br)cc2)cc1OC`, which max response, negative = inhibition is on record?
**A.** 12.9%

**Q.** With `CC1(C)O[C@@H]2C[C@@H]3[C@H]4C[C@@H](F)C5=CC(=O)C=C[C@]5(C)[C@@]4(F)[C@@H](O)C[C@]3(C)[C@]2(C(=O)CO)O1` as the molecule, how does the max response, negative = inhibition read?
**A.** 1.68%

**Q.** For `O=[N+]([O-])c1ccccc1S(=O)(=O)Nc1cccc2cccnc12`, which max response, negative = inhibition is on record?
**A.** 0.987% and -18.8%

**Q.** For `CCCCCCC1(C)NC(c2ccc3c(c2)OCO3)=CC(c2ccccc2O)N1` (configuration not stated), which max response, negative = inhibition is on record?
**A.** -18%

**Q.** With `CCOc1ccc(C(=O)CCN2CCOCC2)cc1` as the molecule, how does the Potency read?
**A.** 50.1 µM (active)

**Q.** `O=[N+]([O-])c1cccc2ncccc12` was tested. Which Potency did it give?
**A.** 12.6 µM (active)

**Q.** With `CCOC(=O)C1(CCOC)CCN(Cc2cc3ccccc3s2)CC1` as the molecule, how does the Potency read?
**A.** 44.7 µM (active)

**Q.** For `COc1ccc(CC(=O)Nc2ccc(-c3nc4ccccc4s3)c(C)c2)cc1`, which max response, negative = inhibition is on record?
**A.** -0.795%

**Q.** How did the Potency turn out when `Nc1ccc2nc3c(=O)[nH]c(=S)[nH]c3nc2c1` was run?
**A.** 79.4 µM (active)

**Q.** How did the max response, negative = inhibition turn out when `Cc1c2cnn(-c3ccccc3)c(=O)c2c(C)n1C(C)C(=O)Nc1ccc(Br)cc1F` (configuration not stated) was run?
**A.** 11.8%

**Q.** With `CCOc1cccc2cc(-c3cn4c(n3)sc3cc(C)ccc34)c(=O)oc12` as the molecule, how does the max response, negative = inhibition read?
**A.** 10.9%

**Q.** Which max response, negative = inhibition does the source give for `C#CCOc1ccc(C2CC(=O)Nc3c2c(C)nn3-c2nc(C)cc(C)n2)cc1` (configuration not stated) here?
**A.** 10.7%

**Q.** Which max response, negative = inhibition does the source give for `CCCCCCCC[C@@H](O)/C=C/C=C/C=C\[C@@H](O)CCCC(=O)O` here?
**A.** 10.9%

**Q.** `CC(C)(C)c1ccc(C(=O)NNC(=O)Cc2ccccc2)cc1` was tested. Which max response, negative = inhibition did it give?
**A.** 3.53%

**Q.** Which max response, negative = inhibition does the source give for `CC(C)(C)c1ccc(C(=O)Nc2ccc3c(c2)CCCN3C(=O)c2cccs2)cc1` here?
**A.** -1.02%

**Q.** `CCOc1ccc(Nc2c(S(=O)(=O)c3ccccc3)cnc3ccccc23)cc1` was tested. Which max response, negative = inhibition did it give?
**A.** -2.09%

**Q.** For `O=C(O)c1ccc2c(c1)C(=O)N(c1ccc(/C=C/C(=O)c3ccccc3)cc1)C2=O`, which Potency is on record?
**A.** 20 µM (active)

**Q.** Which Potency does the source give for `COc1ccc(/C=C/C(=O)c2cc(Br)ccc(=O)c2O)cc1` here?
**A.** 50.1 µM (active)

**Q.** `O=C(Cn1cnc2c(OCc3ccccc3)ncnc21)NCCCn1ccnc1` was tested. Which max response, negative = inhibition did it give?
**A.** 6.56%

**Q.** For `COc1ccc(NC(=O)c2cc3cc(C)ccc3n2C)cc1`, which max response, negative = inhibition is on record?
**A.** 8.19%

**Q.** For `COc1ccc(CNC(=O)COCc2cc(-c3cccs3)on2)cc1OC`, which max response, negative = inhibition is on record?
**A.** 16.9%

**Q.** How did the max response, negative = inhibition turn out when `Cc1ccc(NC(=O)C2CCN(S(=O)(=O)c3cc(-c4noc(C)n4)ccc3C)CC2)c(C)c1` was run?
**A.** 14.7%

**Q.** With `O=C1C=CC(=O)N1c1ccc(N2CCCCC2)cc1` as the molecule, how does the Potency read?
**A.** 17.8 µM (active)

**Q.** With `Nc1ccc2c(c1)C(O)c1ccc(Cl)cc1-2` (configuration not stated) as the molecule, how does the max response, negative = inhibition read?
**A.** 1.49%

**Q.** How did the max response, negative = inhibition turn out when `CCC(=O)Nc1cccc(C(=O)OCc2cc(=O)n3nc(CC)sc3n2)c1` was run?
**A.** 7.59%

**Q.** For `Cc1ccc(Cn2c(=O)n(CCCC(=O)NCc3ccccc3Cl)c(=O)c3ccccc32)cc1`, which Potency is on record?
**A.** 89.1 µM (active)

**Q.** With `O=C(NCC1COc2ccccc2O1)C1(c2ccccc2)CCCC1` (configuration not stated) as the molecule, how does the max response, negative = inhibition read?
**A.** -20%

**Q.** Which max response, negative = inhibition does the source give for `CCC(=O)N1CCc2cc(S(=O)(=O)NC(C(=O)NCCc3ccc(C)cc3)C(C)C)ccc21` (configuration not stated) here?
**A.** -2.72%

**Q.** Which max response, negative = inhibition does the source give for `COC(=O)c1cc(NC(=O)CCc2c(C)nc3c4c(C)cc(C)nc4nn3c2C)cc(C(=O)OC)c1` here?
**A.** -12%

**Q.** With `Cc1cc(C)c(NC(=O)CN2C(=O)c3cccnc3Oc3ccc(Cl)cc32)c(C)c1` as the molecule, how does the max response, negative = inhibition read?
**A.** 7.84%

**Q.** With `Cc1ccc(CN2C(=O)SC(Nc3ccccc3)C2=O)cc1` (configuration not stated) as the molecule, how does the max response, negative = inhibition read?
**A.** -7.63%

**Q.** With `O=C(Nc1cc(C(=O)Nc2ccc(S(=O)(=O)O)cc2)cc(C(=O)Nc2ccc(S(=O)(=O)O)cc2)c1)Nc1cc(C(=O)Nc2ccc(S(=O)(=O)O)cc2)cc(C(=O)Nc2ccc(S(=O)(=O)O)cc2)c1` as the molecule, how does the max response, negative = inhibition read?
**A.** 4.66%

**Q.** Which max response, negative = inhibition does the source give for `CCn1cc(C(=O)NCc2ccc(C)cc2)c(=O)c2cc(S(=O)(=O)N3CCc4ccccc4C3)ccc21` here?
**A.** -10.3%

**Q.** `CCOC(=O)c1ccc(N2C(=O)c3n[nH]c(-c4ccco4)c3C2c2ccc(O)cc2)cc1` (configuration not stated) was tested. Which max response, negative = inhibition did it give?
**A.** -8.24%

**Q.** How did the Potency turn out when `CCS(=O)(=O)c1cc([N+](=O)[O-])c(Sc2ccccc2N)s1` was run?
**A.** 28.2 µM (active)

**Q.** For `COc1ccccc1OCC(=O)Nc1nnc2n1CCS2`, which max response, negative = inhibition is on record?
**A.** -3.73%

**Q.** Which Potency does the source give for `CN(C)c1nc(=Nc2cccc(Cl)c2)ss1` here?
**A.** 25.1 µM (active)

**Q.** Which max response, negative = inhibition does the source give for `CCc1ccc(NC(=O)CN2CCSc3ccc(S(=O)(=O)N4CCCC4)cc32)cc1` here?
**A.** 9.86%

**Q.** How did the max response, negative = inhibition turn out when `Cc1c(Cl)cccc1NC(=O)c1noc2c1CCCC2` was run?
**A.** -14.6%

**Q.** With `CC(C)c1ccc2oc(-c3cc(NC(=O)c4cccs4)ccc3Cl)nc2c1` as the molecule, how does the max response, negative = inhibition read?
**A.** 15%

**Q.** For `Cc1ccccc1NC(=O)Cn1cc(C(=O)C2CC2)c2ccccc21`, which max response, negative = inhibition is on record?
**A.** 8.49%

**Q.** With `O=c1[nH]c(CSc2ncc(-c3ccc(F)cc3)n2Cc2ccco2)nc2ccccc12` as the molecule, how does the max response, negative = inhibition read?
**A.** 7.47%

**Q.** For `COc1ccc(Br)cc1C1C2C=CCC(C)C2C(=O)N1Cc1ccccc1` (configuration not stated), which max response, negative = inhibition is on record?
**A.** -6.47%

**Q.** With `CO/N=C(\C(=O)N[C@@H]1C(=O)N2C(C(=O)O)=C(COC(C)=O)CS[C@H]12)c1csc(N)n1` (stereo in doubt) as the molecule, how does the max response, negative = inhibition read?
**A.** -16.4% and -7.75% and -25.8%

**Q.** How did the max response, negative = inhibition turn out when `Cc1cccn2c(=O)c(/C=C(\C#N)C(N)=O)c(N3CCCCCC3)nc12` was run?
**A.** -6.66%

**Q.** For `COC(=O)c1cccc(N2C(=O)C3C4C=CC(CC4)C3C2=O)c1` (configuration not stated), which max response, negative = inhibition is on record?
**A.** 12.5%

**Q.** With `N#Cc1c(N)sc2c1CCN(C(=O)OCc1ccccc1)C2` as the molecule, how does the max response, negative = inhibition read?
**A.** -3.82%

**Q.** With `CC1CCN(C(=S)c2ccc(-c3ccc(Cl)cc3Cl)o2)CC1` as the molecule, how does the Potency read?
**A.** 79.4 µM (active)

**Q.** With `CCN(CC)CCNC(=O)Cn1ncc2c3ccccc3n(Cc3ccccc3C)c2c1=O` as the molecule, how does the max response, negative = inhibition read?
**A.** 13.4%
